Source: PubChem
This is a sample that favours compounds with a hit; in the whole collection about 2.7% have one here.
MsrA act – bovine MsrA enzyme activators, primary screen, biochemical, absorbance, HTS; activation, % at 10.6 µM; purified bovine MsrA, absorbance read-out; Methionine sulfoxide reductase A (Bos taurus); hit rate 0.3% among 360,000; AID 602163, 2012; in the data active = activation above about 7.5%;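 also: 0% = vehicle and 100% = reference activator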
MsrA inhibitor – bovine MsrA enzyme inhibitors, primary screen, biochemical, absorbance, HTS; AID 651718, 2012; hit rate 0.75% among 360,000; purified bovine MsrA, absorbance read-out; Methionine sulfoxide reductase A (Bos taurus); inhibition, % at 15.5 µM; in the data active = inhibition above about 4.5%;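 also: 0% = vehicle wells with enzyme and 100% = reference inhibitor wells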
NadD inh – inhibitors of S. aureus NadD, primary screen, biochemical, colorimetric, uHTS | Nicotinate-nucleotide adenylyltransferase NadD (Staphylococcus aureus N315) | purified NadD enzyme, colorimetric absorbance read-out | inhibition, % at 20 µM | hit rate 0.78% among 360,000 | AID 602399, 2012; in the data active = inhibition above about 26%
rCAG binder – binders of r(CAG) RNA repeats, primary screen, biochemical, fluorescence; inhibition, % at 3 µM; AID 651821, 2012; r(CAG) RNA repeat, TO-PRO-1 dye displacement fluorescence; hit rate 1.3% among 370,000;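 active = inhibition above the plate cutoff, the mean of all test compounds on that plate plus 3 SD, cut at about 35% in these data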;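 also: 0% = DMSO alone and 100% = 100 µM mitoxantrone as full dye displacement; higher means more dye released from RNA so lower well fluorescence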
NadD inh conf – inhibitors of S. aureus NadD, confirmation, biochemical, colorimetric, single concentration | shares compounds with NadD inh | purified S. aureus NadD, colorimetric enzyme assay | inhibition, % at 20 µM | hit rate 13% among 2,000 | AID 624309, 2012; in the data active = inhibition mostly above about 42%, no sharp cut-off; inactive = mostly below about 42%
* = called active by the depositor; · = no result shown; ! = a repeat was not active.

SMILES	MsrA act	MsrA inhibitor	NadD inh	rCAG binder	NadD inh conf
COc1cc(NCCCCCCN)c2ncccc2c1OC	6	-1	51*	7	22
COc1ccc(C2=NS(=O)(=O)N(C)C(C(=O)N3C(C)CCCC3C)=C2)cc1 (centres undefined)	-4	4	0	0	·
Cc1cccn2c(=O)c3cc(S(=O)(=O)c4ccccc4)c(=N)n(Cc4ccc(F)cc4)c3nc12	-4	-1	32*	0	13
COc1ccccc1-c1cc(C(=O)N/N=C/c2ccc(C)s2)c2ccccc2n1	-3	4	32*	8	16
CSc1ccc(SC2CN(Cc3ccc(C)cc3)S(=O)(=O)C2)cc1 (centres undefined)	·	1	·	3	·
CCc1cccc2cc3c(N)c(C(=O)Nc4ccc(S(=O)(=O)N5CCCC5)cc4)sc3nc12	-5	1	44*	9	16
Cc1ccc(NC(=O)c2ncn(CCCN(CCCn3cnc(C(=O)Nc4ccc(C)c(C)c4)n3)Cc3ccc4[nH]ccc4c3)n2)cc1C	1	1	39*	10	32
Cc1ccc(NC(=O)c2ncn(CC(=O)NCc3ccc4[nH]ccc4c3)n2)cc1C	-5	1	0	4	·
Cc1ccc(NC(=O)C2SC(=Nc3ccccc3)C(C(=O)Nc3ccc(Cl)cc3)=C2N)cc1 (centres undefined)	-3	·	7	·	·
COc1ccc(NC(=O)COc2ccc3oc(=O)cc(C)c3c2)cc1	-9	1	-5	-2	·
O=C(CCN1C(=O)/C(=C/c2ccc(Cl)cc2)SC1=S)Nc1ccc(C(=O)O)cc1	-6	0	25	4	·
COc1ccccc1CC(NC(C)=O)C(=O)NC1CCN(c2nnnn2-c2ccccc2)CC1 (centres undefined)	-1	·	-1	·	·
COc1ccccc1/C=N/NC(=O)c1ccc(CN2C(=O)c3cccc4cccc2c34)cc1	-1	0	35*	22	12
O=C1CC(/C=C/c2ccc([N+](=O)[O-])cc2)=Nc2ccccc2N1	-4	0	36*	19	2
CCOC(=O)Nc1ccc2c(CN3CCN(S(=O)(=O)c4ccc(C(C)C)cc4)CC3)cc(=O)oc2c1	-3	-1	50*	5	6
N#CC1=C(S)N(c2ccccc2)C(c2ccc(-c3cccc(Cl)c3)o2)NC1=O (centres undefined)	-4	0	42*	15	48
COc1ccc(CN2C[C@]3(C=C4CCCCC4n4c(=O)n(-c5ccccc5)c(=O)n43)N(C(=O)OCc3ccccc3)C2=NC(=O)c2ccccc2)c(OC)c1 (some centres undefined)	·	·	·	12	·
Cc1cc(-c2cc(NC=O)c3ncc(-c4cccc(C(=O)NCCN(C)C)c4)n3c2)cc(C)c1O	0	0	14	12	·
Cc1ccc(C(=O)N/N=C/c2nc3ccccc3n2C)cc1	-5	2	-1	0	·
COc1ccc(-c2cc(C#N)nc(N3CCNCC3)n2)cc1	-2	3	45*	15	37
COc1ccc(NC(=O)CSc2ccc3c4c(cccc24)C(=O)c2ccccc2-3)cc1	-1	-1	33*	0	2
O=C(CSc1nnc(SCc2cccc3ccccc23)s1)c1ccc(F)cc1	·	·	·	8	·
COc1ccccc1C(=O)NCC(=O)NCCC(c1ccccc1)c1ccccc1	0	0	-5	-2	·
COc1ccc(Br)cc1CNC(=O)CN1C(=O)C(c2ccccc2)Oc2cccnc21 (centres undefined)	-2	2	59*	-11	52*
Cc1ccc(N2CC(C(=O)Nc3nnc(SCC(=O)Nc4cc(C)on4)s3)CC2=O)cc1 (centres undefined)	-5	-1	39*	4	2
COc1cccc(-c2ccc(C3=CC(=O)CC(C)(C)C3=O)cc2)c1OC	-2	1	-7	-2	·
O=c1cc(-c2ccc(O)c(O)c2)oc2cc(O)cc(O)c12	-2	2	-4	12	·
COc1ccc([N+](=O)[O-])cc1NC(=O)CC1SC(=Nc2cccc(C)c2C)N(/N=C/c2cccc(OC)c2OC)C1=O (centres undefined)	-3	2	35*!	18	20
O=C(O)c1ccc(-n2cccc2/C=C2/NC(=O)N(c3ccccc3)C2=O)cc1	-6	3	-6	33	·
